Test results from PubChem BioAssay (NCATS).
Records with an inconclusive call do not appear. Where a call stands in place of a potency, no number is given. Active and inactive are the calls of the source. Calls follow the shape of the dose curve; as a rule, active = well fitted cell-killing curve with a large enough effect; inconclusive = small, poorly fitted or top-dose-only effect; inactive = flat fitted curve, though single readings scatter.

test: Quantitative highthroughput screen to assess conditional lethalithy of P12 Ichikawa cells grown in RPMI1640 with dialyzed fetal bovine serum (RPMI+ds) (AID 1963880); details: ATP luminescence, 48 h; Potency: P12-Ichikawa viability; series mostly up to 45.8 µM; also: nearly all actives have a fitted effect of over 35% in size
Description: Assay Provider: Jason Cantor Ph.D.
Department of Biochemistry
University of Wisconsin-Madison, Madison, WI, USA
Chemical screening studies have identified drug sensitivities across hundreds of cancer cell lines but most putative therapeutics fail to translate. Discovery and development of drug candidates in models that more accurately reflect nutrient levels in human blood is a major challenge. Here we performed high-throughput screens in conventional versus Human Plasma-Like Medium (HPLM) to identify compounds that were "missed" when screening using the artificial culture condition. Sets of conditional anticancer compounds spanned phases of clinical development and included non-oncology drugs were assessed. […] We also traced conditional phenotypes for several chemotherapeutics to availability of HPLM-specific metabolites and confirmed others for compounds whose reported targets are encoded by nonessential genes. Our findings establish generalizable strategies for exploiting conditional lethality in HPLM to reveal therapeutic candidates and mechanisms of action in cancer cells.
Described herein are the results of each viability screens against three cell lines: NOMO1 (an acute myeloid leukemia cell line); P12-Ichikawa (a T-cell acute lymphoblastic leukemia); and SEM (a B-cell ALL). Each assay was screened using 3 different cell culture media: homemade human plasma-Like medium with 10% dialyzed fetal bovine serum (HPLM+ds); RPMI1640 with 10% untreated FBS and 5mM glucose (RPMI+s); and RPMI1640 with 10% dialyzed fetal bovine serum and 5 mM glucose (RPMI+ds).
PROTOCOL TABLE (as described by Inglese J, Shamu CE and Guy RK. 2007)
SEQUENCE No. (e.g., 1, 2, 3, etc.); […] (e.g., Cells, Incubation, Reagent, etc.); VALUE and DESCRIPTION.
1; Cells; 5 uL; white, solid bottom 1536-well Greiner assay plate.
2; Compounds; 23 nL; Kalypsis pin tool (Wako USA) equipped with a 1536-well pin head to transfer to the assay plates.
3; Incubation; 48 hours; 37C incubation.
4; Reagent; 3 uL; CellTiter Glo (Promega).
5; Incubation; 5 min, room temperature
6; Detection; Luminescence, Viewlux PerkinElmer.
NOTES (numbers refer to Sequence numbers above)
1. Briefly, 5 ul of cell reagent was dispensed using a Multidrop Combi Dispenser. The NOMO1 and SEM cells were plated at 500 cells/well and the P12-Ichikawa line at 1000 cells/well.
2. After seeding the cells, 23 nL of MIPE 4.1 library compounds (in DMSO) were added to each plate using a Kalypsys 1536 Pintool dispenser. Bortezomib at final concentration of […] and DMSO were added to each plate as positive and negative controls respectively. For each screen, MIPE 4.1 compounds were added over an eleven-point concentration range […] in 3-fold dilutions.
3. Each plate was covered with a stainless steel gasketed lid to prevent evaporation and incubated for 48 hour at 37C, 95% relative humidity, and 5% CO2.
4-5. Three microliter CellTilter-GloTM luminescent substrate mix (Promega) reagent was added to the assay plate and incubated at room temperature for 5 min.
6. The luminescence signal was measured using a ViewLux (PerkinElmer) multiplate reader with a 2 second exposure time per plate. Data for each compound were normalized as percent viability such that measurements for DMSO and the empty well controls in each plate were defined as 100% and 0%, respectively.
Potency is read from the fitted curve at half-maximal effect.

Question: For C=C(C)[C@@H]1CC[C@]2(C)CC[C@]3(C)[C@H](CC[C@@H]4[C@@]5(C)CC[C@H](O)C(C)(C)[C@H]5CC[C@]43C)[C@@H]12, which Potency is on record?
Answer: inactive

Question: Which Potency does the source give for Cc1cc(NC(=O)Nc2ccc(N(C)C)cc2)c2cc(F)cc(F)c2n1 here?
Answer: inactive

Question: Which Potency does the source give for Cc1ccc(C(=O)Nc2ccc(Oc3cc4cnn(C)c4cc3-c3cn[nH]c3)c(F)c2)c(=O)n1-c1ccc(F)cc1 here?
Answer: 7.41 µM (active)

Question: For CC1(C)CC(O)CC(C)(C)N1[O], which Potency is on record?
Answer: inactive

Question: For COC1=C(OC)C(=O)C(CC=C(C)CCC=C(C)CCC=C(C)CCC=C(C)CCC=C(C)CCC=C(C)CCC=C(C)CCC=C(C)CCC=C(C)CCC=C(C)C)=C(C)C1=O, which Potency is on record?
Answer: inactive

Question: Which Potency does the source give for N#C[C@H]1C[C@H]2C[C@@H]2N1C(=O)[C@@H](N)C12CC3CC(CC(O)(C3)C1)C2 here?
Answer: inactive

Question: With Cc1cc(Nc2ncc3c(n2)N(C)C(=O)N(c2cc(NC(=O)c4cccc(C(F)(F)F)c4)ccc2C)C3)n(C)n1 as the molecule, how does the Potency read?
Answer: 11.8 µM (active)

Question: Which Potency does the source give for Cc1[nH]c(=O)c(C#N)cc1-c1ccc2nccn2c1 here?
Answer: inactive

Question: With C[C@H]1Oc2cc(cnc2N)-c2c(nn(C)c2C#N)CN(C)C(=O)c2ccc(F)cc21 as the molecule, how does the Potency read?
Answer: inactive

Question: Which Potency does the source give for CC(C)OC(=O)C1=CN(C(=O)c2ccc(F)c(F)c2)CC(C)(C)c2c1[nH]c1ccccc21 here?
Answer: inactive

Question: With CN1C(C(=O)Nc2ccccn2)=C(O)c2sc(Cl)cc2S1(=O)=O as the molecule, how does the Potency read?
Answer: inactive

Question: With CC(=O)N(O)CCCCCNC(=O)CCC(=O)N(O)CCCCCNC(=O)CCC(=O)N(O)CCCCCN as the molecule, how does the Potency read?
Answer: 0.0741 µM (active)

Question: For CC(C)(N)c1ccc(-c2nc3ccccc3nc2-c2ccccc2)cc1, which Potency is on record?
Answer: 0.0743 µM (active)

Question: With CC[C@H](NC(C)C)[C@H](O)c1ccc(O)c2[nH]c(=O)ccc12 as the molecule, how does the Potency read?
Answer: inactive

Question: For O=C(C=Cc1cccc(S(=O)(=O)Nc2ccccc2)c1)NO, which Potency is on record?
Answer: 6.05 µM (active)

Question: With N#CC(=C(N)Sc1ccccc1N)C(C#N)=C(N)Sc1ccccc1N as the molecule, how does the Potency read?
Answer: inactive

Question: Which Potency does the source give for NC(=O)N1c2ccccc2CC(=O)c2ccccc21 here?
Answer: inactive

Question: For COc1ccc2c(c1OC)C(=O)OC2[C@H]1c2c(cc3c(c2OC)OCO3)CCN1C (stereo not given in full), which Potency is on record?
Answer: 0.59 µM (active)

Question: For C[C@@H]1CC(=O)NN=C1c1ccc(NN=C(C#N)C#N)cc1, which Potency is on record?
Answer: 26.4 µM (active)

Question: Which Potency does the source give for Cc1ccc(NC(=O)C2(c3ccc4c(c3)OC(F)(F)O4)CC2)nc1-c1cccc(C(=O)O)c1 here?
Answer: 0.187 µM (active)

Question: With CN[C@@H](C)[C@H]1[C@H](O)C[C@@]2(C)[C@@H]3CC[C@H]4C(C)(C)[C@@H](NC)CC[C@@]45C[C@@]35CC[C@]12C as the molecule, how does the Potency read?
Answer: inactive

Question: For COc1cc([C@H]2Oc3cc([C@H]4Oc5cc(O)cc(O)c5C(=O)[C@H]4O)ccc3O[C@H]2CO)ccc1O, which Potency is on record?
Answer: inactive

Question: Which Potency does the source give for O=C1CCC[C@@H]2[C@H]3CCC[N+]4([O-])CCC[C@@H](CN12)[C@@H]34 (stereo not given in full) here?
Answer: inactive

Question: For COc1ccc(CCC(=O)Nc2nc3ccc(Cl)cc3s2)cc1OC, which Potency is on record?
Answer: inactive

Question: For CC(C)(C)c1nc(-c2cccc(NS(=O)(=O)c3c(F)cccc3F)c2F)c(-c2ccnc(N)n2)s1, which Potency is on record?
Answer: 0.743 µM (active)

Question: With O=C1C(CCC(O)c2ccc(F)cc2)C(c2ccc(O)cc2)N1c1ccc(F)cc1 (stereo not given) as the molecule, how does the Potency read?
Answer: inactive

Question: Which Potency does the source give for C[C@@H](c1ncncc1F)[C@](O)(Cn1cncn1)c1ccc(F)cc1F here?
Answer: inactive

Question: With Cc1cc2c(cc1C1(c3ccc(C(=O)O)cn3)CC1)C(C)(C)CCC2(C)C as the molecule, how does the Potency read?
Answer: inactive

Question: Which Potency does the source give for COc1ccccc1N1CCN(CCN(C(=O)C2CCCCC2)c2ccccn2)CC1 here?
Answer: inactive

Question: Which Potency does the source give for CN1CCC[C@H]1CCO[C@](C)(c1ccccc1)c1ccc(Cl)cc1 here?
Answer: inactive

Question: Which Potency does the source give for CN1CCN(c2ncc(-c3cc(Cl)cc(Cl)c3Cl)c(N)n2)CC1 here?
Answer: 3.72 µM (active)

Question: Which Potency does the source give for CCCc1nc2c(C)cc(-c3nc4ccccc4n3C)cc2n1Cc1ccc(-c2ccccc2C(=O)O)cc1 here?
Answer: inactive

Question: With CCOC(=O)C1=C(N)Oc2ccc(Br)cc2C1C(C#N)C(=O)OCC (stereo not given) as the molecule, how does the Potency read?
Answer: inactive

Question: Which Potency does the source give for Cc1ccc(CN2CCNCC2)cc1NC(=O)CNc1ccc(F)c(F)c1 here?
Answer: inactive

Question: For O=C(Nc1cc(C(F)(F)F)cc(C(F)(F)F)c1)c1cc(Cl)ccc1O, which Potency is on record?
Answer: 3.32 µM (active)

Question: With O=c1ccn([C@@H]2O[C@H](CO)[C@H](O)[C@H]2O)c(=O)[nH]1 as the molecule, how does the Potency read?
Answer: inactive

Question: For COc1ccc(-c2oc3cc(OC)ccc3c2C(=O)c2ccc(C#N)cc2)cc1, which Potency is on record?
Answer: 2.96 µM (active)

Question: With CN(C)c1ccc(-c2nc3ncc(Cl)c(N4CCN(CC(=O)Nc5nccs5)CC4)c3[nH]2)cc1 as the molecule, how does the Potency read?
Answer: inactive

Question: With Fc1ccc(CNc2ncnc3ccc(F)cc23)cc1 as the molecule, how does the Potency read?
Answer: 11.8 µM (active)

Question: For O=C(c1cncc(Br)c1)N1CCC(N2CCCC2)CC1, which Potency is on record?
Answer: inactive
